In experiment [1] the test system is Wnt5a (protein binding on small-molecule microarray). The experiment is described as follows: Wnt5a binders on small-molecule microarray, primary screen, biophysical, 635/667 nm fluorescence (AID 1142).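 Also: fluorescence read at 667 nm with signal to noise per printed feature.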 The following applies: 635 nm fluorescence, higher = more signal.
A short description of experiment [2]: cell viability in Huh7 cells, primary screen, cytotoxicity control for HCV replication inhibitor project, CellTiter-Glo luminescence, basal, 48 h (AID 1143).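 Also: Huh7 hepatoma cells carrying a hepatitis C replication reporter with no stimulus; test concentration not given here.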 Particulars: Huh7 HCV replicon, higher = more signal, called active from +8 up or from −8 down.
Experiment [3] in a line: P. aeruginosa biofilm formation inhibitors, primary screen, PAO1 strain, BacTiter-Glo luminescence, LB-PBS (AID 1144). The following applies: 12 h, higher = more signal.
Experiment [4] is described as follows: CREB reporter modulators without forskolin, primary screen, cell-based, PC12, CRE-LacZ reporter, unstimulated (AID 1145). Particulars: no forskolin, luminescence, 4.5 h, higher = more signal, called active from +8 up or from −8 down.
Experiment [5] in a line: CREB reporter modulators under forskolin, primary screen, cell-based, PC12, CRE-LacZ reporter, forskolin-stimulated (AID 1146).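 Also: PC12 cells with 6xCRE LacZ reporter stimulated by forskolin 10 µM; beta-galactosidase reporter signal reflecting CREB driven transcription.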 Particulars: luminescence, 4.5 h, higher = more signal, called active from +8 up or from −8 down.
Experiment [6] addresses Streptavidin (Streptomyces avidinii) (UniProt P22629). The experiment is described as follows: streptavidin binders on small-molecule microarray, primary screen, artefact control for SMM compound annotation, biophysical, 635/667 nm fluorescence (AID 1147).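 Also: signal reflects streptavidin binding to arrayed compounds as a control protein.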 Particulars: streptavidin binding, higher = more signal.
Experiment [7] in a line: small-molecule binders of probe aInhba, primary screen, biochemical, small-molecule microarray, 635/667 nm fluorescence (AID 1148).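 Also: score merges 667nm spot fluorescence with signal-to-noise for antibody binding to printed compounds.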 Particulars: higher = more signal.
In experiment [8] the target is Torsin-1A (Homo sapiens) (UniProt O14656). The experiment is described as follows: torsin A binders from cell lysate, primary screen, small-molecule microarray, wild-type, 635/667 nm (AID 1149). The following applies: COS7 hTOR1A-WT lysate, 635 nm fluorescence, higher = more signal.
Chain of Torsin-1A (Homo sapiens) (O14656 whole entry, looked up): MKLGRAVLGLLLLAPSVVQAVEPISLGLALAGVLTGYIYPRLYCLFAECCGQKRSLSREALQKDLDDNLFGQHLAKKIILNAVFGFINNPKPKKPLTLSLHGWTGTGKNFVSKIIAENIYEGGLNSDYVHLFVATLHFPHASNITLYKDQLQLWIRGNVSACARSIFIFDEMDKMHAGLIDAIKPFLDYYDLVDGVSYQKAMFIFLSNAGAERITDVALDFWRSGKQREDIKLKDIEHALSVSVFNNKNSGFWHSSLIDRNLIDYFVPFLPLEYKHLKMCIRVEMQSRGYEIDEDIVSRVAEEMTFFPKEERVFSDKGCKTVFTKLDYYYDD
Experiment [9] shares this target. Nature of the experiment: small-molecule binders of mutant TOR1A in lysate, primary screen, cell lysate, small-molecule microarray, COS7 lysate, 635/667 nm fluorescence (AID 1150).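 Also: score pools 667 nm emission and signal to noise measuring lysate protein binding.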 The following applies: COS7 hTOR1A mutant lysate, 635 nm fluorescence, higher = more signal.
Experiment [10] concerns Sonic hedgehog protein (Shh). Nature of the experiment: small-molecule binders of Shh protein, primary screen, biochemical, small-molecule microarray, 635/667 nm fluorescence (AID 1151).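 Also: Shh protein binding to compounds spotted on small-molecule microarray slides; score combines spot fluorescence intensity with signal-to-noise across triplicate slides.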 The following applies: small-molecule microarray binding, 635 nm fluorescence; higher = more signal.
Experiment [11] in a line: E. coli DRC41 culture turbidity changes, primary screen, E. coli filamentation inducer project, strain DRC41, OD650, 48 h (AID 1152).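 Also: E. coli MC1000 strain DRC41 lacking acrAB efflux pump and sulA.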 The following applies: E. coli DRC41 (acrAB sulA), higher = more signal, called active from +8 up or from −8 down.
Experiment [12] in a line: small-molecule binders of probe aLefty1, primary screen, biochemical, small-molecule microarray, 635/667 nm fluorescence (AID 1153).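 Also: score merges spot fluorescence with signal-to-noise ratio from the scanned slide images.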 Particulars: higher = more signal.
The nature of experiment [13]: PSAC antagonists in infected red cells, primary screen, cell-based, P. falciparum Indochina, OD700, 1 h (AID 1154). Particulars: P. falciparum Indochina infected RBC osmotic lysis, higher = more signal, called active from +8 up or from −8 down.
A short description of experiment [14]: PSAC antagonists in infected red cells, primary screen, cell-based, P. falciparum Indochina, OD700, 2 h (AID 1155).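 Also: lysis reports solute entry through the parasite surface anion channel PSAC; channel blockers reduce lysis of infected cells.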 Particulars: P. falciparum Indochina infected erythrocytes, osmotic lysis OD700; higher = more signal, called active from +8 up or from −8 down.
A short description of experiment [15]: osmotic lysis modulators in infected erythrocytes, primary screen, PSAC antagonist project, cell-based, P. falciparum Indochina, OD700, 3 h (AID 1156). Particulars: higher = more signal, called active from +8 up or from −8 down.
A short description of experiment [16]: PSAC antagonists in infected red cells, primary screen, cell-based, P. falciparum Indochina, OD700, 18 h (AID 1157). Particulars: P. falciparum Indochina infected erythrocytes, osmotic lysis OD700, 18 h; higher = more signal, called active from +8 up or from −8 down.
The nature of experiment [17]: modulators of S6 phosphorylation in cells, primary screen, cell-based, A549, cytoblot, luminescence, serum-stimulated (AID 1158).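 Also: serum-stimulated A549 lung adenocarcinoma cells; signal is phosphorylated S6 detected by cytoblot immunostaining with HRP secondary.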 Particulars: A549 phospho-S6 cytoblot, 5 h, higher = more signal.
Experiment [18] concerns the target NADPH oxidase 2 (Homo sapiens) (UniProt P04839). The experiment is described as follows: NOX2-dependent H2O2 signal modulators, primary screen, NOX inhibitor project, cell-based, HEK293-NOX2, PMA-stimulated, Amplex Red fluorescence (AID 1159). Also: test concentration not given here. Particulars: 45 min, higher = more signal, called active from +8 up or from −8 down.
For experiment [19], the target named is NADPH oxidase 4 (Homo sapiens) (UniProt Q9NPH5). The experiment is described as follows: NOX4-dependent H2O2 signal modulators, primary screen, NOX inhibitor project, cell-based, HEK293-NOX4, tetracycline-induced, Amplex Red fluorescence (AID 1160). The following applies: 45 min, higher = more signal, called active from +8 up or from −8 down.
Chain of NADPH oxidase 4 (Homo sapiens) (Q9NPH5 whole entry, looked up): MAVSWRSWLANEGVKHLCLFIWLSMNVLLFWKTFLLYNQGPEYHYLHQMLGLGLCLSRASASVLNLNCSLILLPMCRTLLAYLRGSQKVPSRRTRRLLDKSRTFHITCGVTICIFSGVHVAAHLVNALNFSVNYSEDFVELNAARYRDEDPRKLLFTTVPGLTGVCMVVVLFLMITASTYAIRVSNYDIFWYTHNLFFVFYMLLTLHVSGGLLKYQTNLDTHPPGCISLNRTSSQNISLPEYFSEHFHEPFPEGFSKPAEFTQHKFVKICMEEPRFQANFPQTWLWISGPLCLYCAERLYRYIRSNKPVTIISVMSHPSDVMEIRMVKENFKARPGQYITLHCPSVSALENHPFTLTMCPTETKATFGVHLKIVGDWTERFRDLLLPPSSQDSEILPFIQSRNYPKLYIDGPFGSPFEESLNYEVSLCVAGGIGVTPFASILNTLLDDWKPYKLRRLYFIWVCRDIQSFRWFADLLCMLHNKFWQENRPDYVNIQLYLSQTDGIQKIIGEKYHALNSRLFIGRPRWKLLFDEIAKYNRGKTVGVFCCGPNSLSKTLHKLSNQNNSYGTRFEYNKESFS
The target in experiment [20] is NADPH oxidase 5 (Homo sapiens) (UniProt Q96PH1). The experiment is described as follows: NOX5-dependent H2O2 signal modulators, primary screen, NOX inhibitor project, cell-based, HEK293-NOX5, Amplex Red fluorescence (AID 1161). The following applies: HEK293-NOX5, ionomycin, 45 min, higher = more signal.
Chain of NADPH oxidase 5 (Homo sapiens) (Q96PH1 whole entry, looked up): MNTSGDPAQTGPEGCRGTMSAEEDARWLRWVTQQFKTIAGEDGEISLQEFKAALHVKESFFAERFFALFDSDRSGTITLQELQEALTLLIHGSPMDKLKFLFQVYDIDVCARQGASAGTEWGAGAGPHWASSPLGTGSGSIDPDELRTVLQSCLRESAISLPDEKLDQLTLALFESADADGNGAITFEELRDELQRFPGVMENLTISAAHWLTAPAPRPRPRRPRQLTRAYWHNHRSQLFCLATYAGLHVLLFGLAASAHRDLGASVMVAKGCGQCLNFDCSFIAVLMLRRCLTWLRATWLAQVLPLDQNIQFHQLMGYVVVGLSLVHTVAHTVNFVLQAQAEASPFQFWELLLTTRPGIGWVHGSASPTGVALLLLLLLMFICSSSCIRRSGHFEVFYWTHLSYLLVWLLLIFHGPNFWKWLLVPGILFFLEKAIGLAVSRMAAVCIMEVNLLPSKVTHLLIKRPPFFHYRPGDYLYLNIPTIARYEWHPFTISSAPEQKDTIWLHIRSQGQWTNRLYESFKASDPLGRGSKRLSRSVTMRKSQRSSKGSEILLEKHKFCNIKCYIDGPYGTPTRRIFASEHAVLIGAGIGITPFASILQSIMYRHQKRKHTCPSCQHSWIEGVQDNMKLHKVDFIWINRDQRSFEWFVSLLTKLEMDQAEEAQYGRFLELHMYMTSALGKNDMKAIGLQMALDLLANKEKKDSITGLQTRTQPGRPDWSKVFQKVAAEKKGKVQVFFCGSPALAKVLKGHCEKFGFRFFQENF

Activity calls are given as the source filed them. Unless noted, no rule for the calls is given here.

Chain of Streptavidin (Streptomyces avidinii) (P22629 whole entry, looked up): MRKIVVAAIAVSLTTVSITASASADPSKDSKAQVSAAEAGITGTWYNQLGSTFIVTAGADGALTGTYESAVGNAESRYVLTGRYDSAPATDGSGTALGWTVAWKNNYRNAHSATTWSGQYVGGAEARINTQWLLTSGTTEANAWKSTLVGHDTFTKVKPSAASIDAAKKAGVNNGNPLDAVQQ
Chain of NADPH oxidase 2 (Homo sapiens) (P04839 whole entry, looked up): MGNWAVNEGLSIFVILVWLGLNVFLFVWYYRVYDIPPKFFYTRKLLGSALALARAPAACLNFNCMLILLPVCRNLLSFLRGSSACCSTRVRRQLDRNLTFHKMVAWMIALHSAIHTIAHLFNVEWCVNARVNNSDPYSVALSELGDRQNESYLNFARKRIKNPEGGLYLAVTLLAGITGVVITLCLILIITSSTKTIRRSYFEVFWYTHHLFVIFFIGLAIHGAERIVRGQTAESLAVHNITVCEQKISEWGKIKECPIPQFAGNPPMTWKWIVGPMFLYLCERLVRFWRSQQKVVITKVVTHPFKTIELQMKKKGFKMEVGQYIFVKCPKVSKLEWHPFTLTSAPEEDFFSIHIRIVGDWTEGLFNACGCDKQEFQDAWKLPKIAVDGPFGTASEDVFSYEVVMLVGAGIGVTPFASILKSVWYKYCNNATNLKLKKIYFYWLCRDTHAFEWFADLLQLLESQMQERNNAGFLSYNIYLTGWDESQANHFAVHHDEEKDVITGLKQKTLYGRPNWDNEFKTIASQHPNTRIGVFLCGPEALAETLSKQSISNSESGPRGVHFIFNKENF

In the case of `COCCOC(=O)N1C(=O)[C@@]2(c3cc(C#CC4=CCCCC4)ccc31)[C@H](C(=O)N1CCCCCCC1)[C@H]1C(=O)O[C@H](c3ccccc3)[C@H](c3ccccc3)N1[C@@H]2c1ccc(O)cc1`, the composite z-score in experiment [1] came to 0.278; in experiment [6], 0.0947; in experiment [7] it was 0.329; with Torsin-1A (Homo sapiens) [8] it was 0.681; in the experiment with Torsin-1A (Homo sapiens) [9] it was 0.595; in experiment [10], 1.3. The compound also came in with a composite z-score in experiment [12] of 0.93. The z-score in experiment [2] was -4.39 (inactive); in experiment [3], -1.7 (inactive); in [4], -0.815 (inactive); in experiment [5], 0.234 (inactive); in experiment [11] it was 1.63 (inactive); in experiment [13], -0.43 (inactive). The z-score in experiment [14] was -1.2 (inactive); in experiment [15], -1.27 (inactive); in experiment [16], -1.96 (inactive); in experiment [17], 2.44; in experiment [18], 0.67 (inactive); in experiment [19] it was 0.257 (inactive). This compound came in with a z-score in experiment [20] of 0.871.

As to `O=C(N1CCCCC1)[C@@]1(CCS(=O)(=O)c2ccccc2)COC(c2ccc(OCCCO)cc2)=N1`, the composite z-score in experiment [1] amounted to 1.17; in experiment [6] it was 1.31; in experiment [7], 0.421; with Torsin-1A (Homo sapiens) [8] it was 1.19; with Torsin-1A (Homo sapiens) [9] it was 0.496; in [10], 0.447. The composite z-score in experiment [12] was determined as 0.457. Further, the z-score in experiment [2] is -2.3 (inactive); in [3], 0.514 (inactive); in experiment [4] it was 0.62 (inactive); in experiment [5], -0.334 (inactive); in [11], 0.641 (inactive); in experiment [13], 27.3 (active). For the same compound, the z-score is 21.1 (active) in experiment [14]; 2.47 (inactive) in experiment [15]; 2.93 (inactive) in experiment [16]; -0.436 in experiment [17]; -1.53 (inactive) in experiment [18]; 0.675 (inactive) in experiment [19]. Moreover, the z-score in [20] came to 0.885.

`[N-]=[N+]=NCc1ccccc1C[C@@]1(C(=O)N2CCCCC2)N=C(c2ccc(OCCCO)cc2)O[C@@H]1c1ccccc1`: the composite z-score in experiment [1] was 0.462; in experiment [6] it was 0.325; in [7], 0.159; with Torsin-1A (Homo sapiens) [8], -0.0373; with Torsin-1A (Homo sapiens) [9], 0.601; in experiment [10], -0.762. Besides, the composite z-score in experiment [12] is 0.0323. For the same compound, the z-score is -4.99 (inactive) in [2]; 0.914 (inactive) in experiment [3]; -0.552 (inactive) in experiment [4]; 0.886 (inactive) in experiment [5]; -0.184 (inactive) in [11]; 25.2 (active) in experiment [13]. Moreover, the z-score in experiment [14] was 14.3 (active); in experiment [15] it was 2.13 (inactive); in experiment [16] it was 2.51 (inactive); in experiment [17], 0.893; in experiment [18] it was -2.02 (inactive); in experiment [19], -0.495 (inactive). The z-score in experiment [20] was -1.49.

In the case of `COc1ccccc1CN1C(=O)c2ccccc2[C@@]2(Cc3ccccc3N(CC(F)(F)F)C2=O)[C@@H]1c1ccc(CO)cc1`, the composite z-score is 0.0586 in experiment [1]; 0.276 in [6]; 0.173 in experiment [7]; -0.116 with Torsin-1A (Homo sapiens) [8]; -0.33 with Torsin-1A (Homo sapiens) [9]; 0.53 in experiment [10]. This compound showed a composite z-score in experiment [12] of 0.0623. Also, the z-score was 0.338 (inactive) in experiment [2]; 0.126 (inactive) in experiment [3]; 1.24 (inactive) in experiment [4]; -0.173 (inactive) in [5]; 0.254 (inactive) in experiment [11]; 0.252 (inactive) in [13]. Moreover, the z-score in [14] is 0.633 (inactive); in experiment [15], -1.9 (inactive); in experiment [16], 0.206 (inactive); in [17], -0.309; in experiment [18] it was -0.802 (inactive); in [19], -0.565 (inactive). Further, the z-score in experiment [20] was -0.154.

Source of the values: PubChem BioAssay.
